# Experimental data reported in PubChem BioAssay AID1259415 (National Center for Advancing Translational Sciences (NCATS), 2018).
# Among all 410,000 compounds or so, about 18,000 (4.4%) were called active. Roughly 7% stayed inconclusive and do not appear here. Cut-off read from the data, not from the text of the source: active = activity change below about -60%; inconclusive = no clear call, values can overlap the other calls; inactive = above about -39%. For the sample, actives were picked, then their nearest neighbours and some compounds at random.
# Test: qHTS Assay for inhibitors of the human cytomegalovirus (HCMV)
# Settings: HFF cells, HCMV-luciferase reporter, 72 h; at 57.5 µM; stronger effect = lower value
# Excerpt: NCGC Assay Overview: Infection with human cytomegalovirus (HCMV) continues to pose significant threats for pregnant women and immunocompromised hosts. HCMV causes serious morbidity and mortality in transplant recipients, and congenital HCMV is the leading infectious cause of mental retardation and deafness in children. In the 1990s, the annual costs associated with the disease burden of congenital CMV were estimated at around $2 billion. A HCMV vaccine is not available yet and HCMV therapies result in intolerable side effects and emergence of drug resistant viruses. […] Towards this goal we have developed and characterized a luciferase HCMV reporter that was initially used in 96 well plates and then optimized to 1536-well plates for utilization in screening of the MLSMR collection, the NGCG diversity collection and the NCGC Pharmaceutical Collection of approved and investigational drugs.
# NCGC Assay Protocol Summary:
# This is a cell-based assay for HCMV inhibition in HFFs cells. The screening used 2 compound doses and the HCMV-luciferase at MOI of 1 PFU/cell. Cells were treated and infected with HCMV. At 72 h post infection cell lysates were collected and luciferase activity was determined using the Glomax-Multi + Detection System (Promega, Madison, WI). Data were normalized to the controls for basal activity (buffer only) and known HCMV inhibitors Salinmoycin.
# 1536-well assay protocol for the assay:
# (1) Add 3 ul CMV/HFF cell culture. 1000 cells/well in DMEM nirmal media.
# (2) Incubate 16 hr at 37C.
# (3) Add 23 nl control compound, 10uM of Salinomycin.
# (4) Add 23 nl compounds in DMSO solution.
# (5) Add 3 ul CMV suspension. Final 1 puf/ul, Virus stock 2000pfu/ul
# (6) Incubate 72 hrs at 37C.
# (7) Add 4 ul OneGlo Luc Reagent.
# (8) Incubate 5 min at room temperature.
# % is set by controls: 0 for no effect and ±100 for the full control effect.
row,Structure (SMILES),"activity change, negative = inhibition"
1,Cn1nnnc1SCC(=O)Nc1sccc1C(N)=O,3.24% (inactive)
2,CN1CCN(Cc2nc3c(c(=O)n(C)c(=O)n3C)n2Cc2cccc3ccccc23)CC1,-10.2% (inactive)
3,CCc1ccccc1NC(=O)Cn1c(=O)n(CC2CCC(C(=O)NCCc3ccccc3)CC2)c(=O)c2ccccc21 (centres undefined),17.8% (inactive)
4,O=C(NCCc1ccc(C(F)(F)F)cc1)c1ccc2c(c1)OCO2,-38.1% (inactive)
5,COc1cccc(Cn2c(SCc3ccc(C(=O)N4CCC(C)CC4)cc3)nc3ccncc32)c1,-13.1% (inactive)
6,Cc1nc(CNS(=O)(=O)c2cc([N+](=O)[O-])ccc2C)cs1,17.1% (inactive)
7,Cc1cc(C)cc(OCC(=O)Nc2nc(-c3ccc(F)cc3)ns2)c1,150% (inactive)
8,Cn1ccnc1SCC(=O)Nc1ccc2c(c1)OCCO2,147% (inactive)
9,Cc1cccc(N2CCN(C(=O)c3ccc4c(c3)CCN4S(=O)(=O)c3ccccc3)CC2)c1C,-25.8% (inactive)
10,CCOCCCNC(=O)c1ccc2nc(CCc3ccccc3)oc2c1,18.3% (inactive)
11,CCOC(=O)c1c(C)[nH]c(CCC(=O)Nc2ccc(OC)c(OC)c2)c1C,41.8% (inactive)
12,COc1ccccc1Cc1c(-c2ccc(Cl)cc2)nc2ccc(Cl)cn12,13.1% (inactive)
13,Cn1cnc2c1c(=O)n(Cc1ccccc1C#N)c(=O)n2C,-66.7% (active)
14,CCCCc1nn2c(=O)cc(COC(=O)c3ccccc3NC(=O)C(C)(C)C)nc2s1,-7.43% (inactive)
15,CC(C)Cn1c(N)c(C(=O)COC(=O)CN2C(=O)C3CC=CCC3C2=O)c(=O)n(C)c1=O (centres undefined),-31.7% (inactive)
16,Cc1ccccc1NCC(=O)N/N=C\c1ccc([N+](=O)[O-])s1,-78.2% (active)
17,O=C(Cn1c(=O)n(-c2ccc(F)cc2)c(=O)c2sccc21)Nc1cccc(C(F)(F)F)c1,-5.68% (inactive)
18,CNc1nc2cnc(-c3ccsc3)cc2n1Cc1ccccc1,12.4% (inactive)
19,Cc1ccc(Nc2nnc(-c3ccc(C)c(S(=O)(=O)N4CCCCC4)c3)c3ccccc23)cc1,-7.76% (inactive)
20,COc1ccc(-c2onc(C)c2C)cc1S(=O)(=O)NCC1CCN(Cc2cccc(F)c2)CC1,0% (inactive)
21,COc1ccc(N2CCN(C(=S)Nc3ccc(S(N)(=O)=O)cc3)CC2)cc1,9.64% (inactive)
22,CC(C)S(=O)(=O)c1csc(NC(=O)Nc2ccc(Cl)cc2)c1Cl,-93.2% (active)
23,CCS(=O)(=O)N1CCC(N2CCN(c3ccccc3)CC2)CC1,12.5% (inactive)

row,Structure (SMILES),"activity change, negative = inhibition"
1,Cn1nccc1NS(=O)(=O)c1ccc(F)cc1,19.9% (inactive)
2,CCOc1ccc(NC(=O)c2cc(S(=O)(=O)N3CCCC3)c[nH]2)cc1,-31.5% (inactive)
3,Cc1cccc(-n2c(SCC(N)=O)nc3c(c2=O)C2(CCCCC2)Cc2ccccc2-3)c1,-70.4% (active)
4,COc1ccccc1Nc1c2c(nc3ccc(NC(=O)/C=C/c4cc(OC)c(OC)c(OC)c4)cc13)CCCC2,-98.3% (active)
5,Cc1nc(SCCOc2ccc(Cl)cc2)[nH]c(=O)c1Cc1ccccc1,-7.29% (inactive)
6,CNC[C@H]1OCc2cnnn2CCCC(=O)N([C@H](C)CO)C[C@@H]1C,-9.25% (inactive)
7,Cc1c(NC(=O)CSc2cccc3cccnc23)c(=O)n(-c2ccccc2)n1C,-83.5% (active)
8,CC(C)N1CCc2c(sc(NC(=O)Cc3ccccc3)c2C#N)C1,-9.26% (inactive)
9,CCOC(=O)N1CCN(Cc2nc3c(c(=O)n(C)c(=O)n3C)n2Cc2ccccc2)CC1,-2.17% (inactive)
10,CCc1ccccc1N1CC(c2nc3ccccc3n2CCCCOc2ccccc2)CC1=O (centres undefined),-4.32% (inactive)
11,CN(C)c1cc[n+](Cc2ccccc2)cc1,-86.3% (active)
12,C=CCSc1nsc(NC(=O)Nc2cccc(C(C)=O)c2)n1,-101% (active)
13,CCn1c(/C=C/c2ccc([N+](=O)[O-])o2)nc2ccccc2c1=O,-99.1% (active)
14,CCn1cc(C(=O)N2CCN(c3cc(C)ccc3C)CC2)c(=O)c2cc(S(=O)(=O)N(C)C3CCCCC3)ccc21,10.1% (inactive)
15,NS(=O)(=O)c1ccc(CNC(=O)c2cc(S(=O)(=O)N3CCOCC3)ccc2N2CCCC2)cc1,-10.4% (inactive)
16,COc1cc(-c2noc(C3CCCN(S(=O)(=O)c4cccc(Cl)c4)C3)n2)cc(OC)c1OC (centres undefined),41.5% (inactive)
17,O=C1CCCCC1C(=O)c1ccccc1 (centres undefined),7.64% (inactive)
18,COc1ccccc1OC(=O)c1ccc(C)c(S(=O)(=O)N2CCOCC2)c1,2.56% (inactive)
19,O=C(NCC(F)(F)F)c1ccc(S(=O)(=O)NCCc2ccc3c(c2)OCCO3)cc1,-6.01% (inactive)
20,CCOc1ccccc1CNC(=O)C1CCCN(S(=O)(=O)c2ccc3c(ccn3C)c2)C1 (centres undefined),-5.75% (inactive)
21,CCc1cc2c(NC3CCCC3)ncnc2s1,-76.1% (active)
22,COc1ccc(-c2nc(Cn3c(=O)cc(C)c4c(C)nn(-c5ccccc5)c43)c(C)o2)c(OC)c1,-2.37% (inactive)
23,COc1ccc(F)c(-c2nc(CN3CCC(c4ccccc4)CC3)c(C)o2)c1,-14% (inactive)

row,Structure (SMILES),"activity change, negative = inhibition"
1,CCN1CCc2nc(NC(=O)c3cc(F)c(F)cc3Cl)sc2C1,-0.35% (inactive)
2,Cc1ccc2oc3c(c(=O)c2c1)C(c1ccc([N+](=O)[O-])cc1)N(CCCN1CCOCC1)C3=O (centres undefined),40.9% (inactive)
3,CCOc1ccccc1NC(=O)C1=C(C)Nc2ncnn2C1c1ccc(NC(C)=O)cc1 (centres undefined),4.88% (inactive)
4,O=C1c2cccc3cccc(c23)N1CN1CCN(c2ccccn2)CC1,16% (inactive)
5,CC(NCc1nc2ccccc2n1C)C12CC3CC(CC(C3)C1)C2 (centres undefined),-65.6% (active)
6,CCCCNC(=O)CSc1nc2cc3c(cc2c(=O)n1CCCCCC(=O)NCc1ccc2c(c1)OCO2)OCO3,25.2% (inactive)
7,Cc1ccc(Nc2nc(Cl)c(C=O)s2)cc1,-12.1% (inactive)
8,CCC[C@H]1CCCC/C=C\CCCC(=O)OCCN1C(=O)OC(C)(C)C,-71.3% (active)
9,c1ccc2cc3c(NCCN4CCOCC4)ccnc3cc2c1,-98.8% (active)
10,CCOc1ccccc1C(=O)NC1(C(F)(F)F)C(=O)Nc2c1c(=O)[nH]c(=O)n2-c1ccc(F)cc1 (centres undefined),-8.54% (inactive)
11,CC1COC2C(O1)N(S(C)(=O)=O)CCN2S(C)(=O)=O (centres undefined),17.4% (inactive)
12,CCOC(=O)c1c(NC(=O)Cc2coc3ccc(CC)cc23)sc2c1CCC2,1.55% (inactive)
13,O=C(/C=C\c1ccc2c(c1)OCO2)NC1(C(=O)Nc2ccc3c(c2)OCCO3)CCCCC1,-87.5% (active)
14,COc1ccc(CCNC(=O)NS(=O)(=O)c2ccc(C)cc2)cc1OC,12.4% (inactive)
15,Fc1ccccc1Oc1ncnc2c1oc1ccccc12,-3.15% (inactive)
16,COc1ccc(Cl)cc1NC(=O)CCS(=O)(=O)c1ccc(Br)cc1,-65.8% (active)
17,COc1ccc2[nH]c3c(c2c1)CCN1C(=O)C(CC(=O)NCc2cccc(C(F)(F)F)c2)C[C@H](C(=O)N2CCOCC2)[C@@]31C (some centres undefined),-2.74% (inactive)
18,Cc1[nH]c(C)c(S(=O)(=O)N2CCN(c3cccc(C(F)(F)F)c3)CC2)c1C(=O)N1CCCCC1,-80.2% (active)
19,COc1ccc(C(=O)/C=C/c2ccc(-c3ccccc3)cc2)cc1CSCC(=O)O,-1.55% (inactive)
20,CCOC1=C2[C@@H](CN(S(=O)(=O)c3ccc(C)cc3)[C@H]2c2ccccc2F)[C@H]2C(=O)N(Cc3ccccc3)C(=O)[C@H]2C1,-19.7% (inactive)
21,Cc1cc(NC(=O)Cn2nc(C(F)(F)F)c3c2CCCC3)no1,31% (inactive)
22,COc1ccccc1-n1c(-c2ccc(C)cc2)cn2c3c(=O)n(C)c(=O)n(C)c3nc12,-0.712% (inactive)
23,CCS(=O)(=O)n1nc(-c2ccccc2)nc1SCc1ccccc1,138% (inactive)

row,Structure (SMILES),"activity change, negative = inhibition"
1,COc1cccc(CNC(=O)c2cc(=O)[nH]c3ccc(S(=O)(=O)N4CCCCC4)cc23)c1,0.829% (inactive)
2,COc1ccc(OC)c(NC(=O)C2(C)CCN2C(=O)Cc2ccccc2)c1 (centres undefined),-33.9% (inactive)
3,COC(=O)c1ccc(NC(=O)c2ccccc2NS(=O)(=O)c2ccccc2)cc1,-105% (active)
4,COc1ccc(NC(=O)N2CCCn3nc(C)cc32)cc1OC,9.12% (inactive)
5,Cc1cc(C)cc(NC(=O)CSc2nc(=O)n(CCN3CCOCC3)c3c2CCC3)c1,14.5% (inactive)
6,COc1ccc2c3c([nH]c2c1)[C@@H](CO)N(C(=O)C1CC1)CC31CCN(Cc2nccs2)CC1,-2.14% (inactive)
7,COc1ccc(C)cc1N(C)C(=O)c1c(C)oc2ncnc(N3CCOCC3)c12,-37.3% (inactive)
8,COC(=O)[C@@]1(Sc2ccc(OC)cc2)CC(=O)N(c2ccc(OC)cc2C)[C@@H]1c1ccc(OC(C)C)c(OC)c1,10.7% (inactive)
9,CCOC(=O)c1ccc(CSc2nnc3cc(C)c4ccccc4n23)cc1,0.725% (inactive)
10,COc1cccc(-n2c(SCC(=O)NC3CCCCC3)nc3n[nH]c(C)c3c2=N)c1,28% (inactive)
11,CC(=O)c1cc(CN2CCC(C(=O)Nc3cccc(-c4cscn4)c3)CC2)cs1,-30.7% (inactive)
12,Cc1cc(N2CCN(c3ccc(F)cc3)CC2)n2ncnc2n1,-22.6% (inactive)
13,O=c1c2ccccc2ncn1CCCCOc1ccccc1F,-105% (active)
14,CC(Sc1nnc(COc2ccccc2)n1-c1ccccc1)C(=O)O (centres undefined),-4.35% (inactive)
15,Cc1nc2sc(C)c(C)n2c(=O)c1S(=O)(=O)NCCc1ccc(Cl)cc1,6.07% (inactive)
16,COc1ccc(NC(=S)NCC2CCN(c3ccc(OC)cc3)C2)cc1 (centres undefined),-63.2% (active)
17,COc1ccc(-c2nc3ccc(C(=O)NCc4ccc(C)cc4)cc3nc2-c2ccc(OC)cc2)cc1,13.2% (inactive)
18,Cc1ccc(S(=O)(=O)n2nc(C)c(S(=O)(=O)N3CCCCCC3)c2C)cc1,1.89% (inactive)
19,C[C@H](CO)N1C[C@H](C)[C@@H](CN(C)C(=O)Nc2ccccc2F)OCc2cn(nn2)CCCC1=O,-6.88% (inactive)
20,CCN(CC)CCNC(=O)CN1N=C(c2ccc(OC)cc2)CCC1=O,29.3% (inactive)
